Here are results for six molecules from PubChem BioAssay (EPA / NIEHS).

Results filed as inconclusive are left out. Activity calls are given as the source filed them. Rule for the calls, unless noted: active = hit-call score of the fitted dose curve at least 0.9, where 1 is the maximum; inactive = score below 0.9.

The term AC50 denotes the concentration giving half of the maximal activity seen.

Assay [1] in a line: ATG_GLI_CIS: Attagene CIS-FACTORIAL HepG2 Assay for human Zinc Finger Protein GLI1 (AID 2282945). Particulars: HepG2, Attagene cis-factorial reporter mRNA, GLI element; actives raise or lower the signal. The method in brief:
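Bidirectional curve fits relative to DMSO, using reporter mRNA levels from RT-PCR plus capillary electrophoresis. Cells were HepG2 transiently carrying cis-regulated reporter constructs, harvested 24 h after dosing.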

Assay [2] is described as follows: ATG_GRE_CIS: Attagene CIS-FACTORIAL HepG2 Assay for human Glucocorticoid Response Elements (GRE) (AID 2282947). Particulars: HepG2 GRE cis-reporter, Attagene multiplex mRNA; actives raise or lower the signal. The method in brief:
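Multiplexed cis-reporter mRNA induction, HepG2, 24 h post-dose. RT-PCR, FAM-labelled, HpaI-digested amplicons by CE. Bidirectional fit vs DMSO.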

Assay [3] concerns the target Hepatocyte nuclear factor 6 (Homo sapiens) (UniProt Q9UBC0). The experiment in a line: ATG_HNF6_CIS: Attagene CIS-FACTORIAL HepG2 Assay for human Hepatocyte Nuclear Factor 6 (HNF6) (AID 2282952). Particulars: HepG2 Attagene cis-factorial HNF6 reporter transcription; actives raise or lower the signal. The procedure, abridged:
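Endogenous transcription factor activity in human HepG2 liver cells was captured through cis-regulated reporter constructs. After 24 h treatment, reporter mRNA was measured by RT-PCR with capillary electrophoresis, and activity was fitted in both directions relative to DMSO.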

Assay [4] addresses Heat shock factor protein 1 (Homo sapiens) (UniProt Q00613). The experiment in a line: ATG_HSE_CIS: Attagene CIS-FACTORIAL HepG2 Assay for human Heat Shock Transcription Factor 1 (HSE) (AID 2282953). Particulars: HepG2 HSE cis-reporter, Attagene RNA transcription; actives raise or lower the signal. The procedure, abridged: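 After a 24 h incubation with test chemical, transfected HepG2 cells were harvested for RNA; reporter transcripts were measured by RT-PCR and capillary electrophoresis. Values reflect gain or loss of signal relative to DMSO.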

Assay [5] is described as follows: ATG_SREBP_CIS: Attagene CIS-FACTORIAL HepG2 Assay for human Sterol Regulatory Element Binding (SREBP) (AID 2282962). Particulars: HepG2 Attagene cis-factorial SREBP reporter, mRNA; actives raise or lower the signal. The method in brief:
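Endogenous factor activity is measured in HepG2 through multiplexed reporter units under cis-element control. Following a 24 h incubation, reporter transcripts are reverse-transcribed, PCR-amplified and sized by capillary electrophoresis; activity is fitted in both directions relative to DMSO.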

For assay [6], the target named is Signal transducer and activator of transcription 3 (Homo sapiens) (UniProt P40763). The experiment in a line: ATG_STAT3_CIS: Attagene CIS-FACTORIAL HepG2 Assay for human Signal Transducer and Activator of Transcription 3 (STAT3) (AID 2282963). Particulars: HepG2, Attagene cis-factorial STAT3 reporter transcription; actives raise or lower the signal. The procedure, abridged:
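Cis-factorial format: endogenous transcription factors in HepG2 drive transfected reporter units. After 24 h treatment, reporter RNA was reverse-transcribed, amplified, FAM-labelled and HpaI-digested before CE analysis; activity scored in both directions against DMSO.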

In assay [7] the target is Hepatocyte nuclear factor 4-alpha (Homo sapiens) (UniProt P41235). Description: ATG_HNF4a_TRANS: Attagene TRANS-FACTORIAL HepG2 Assay for human Hepatocyte Nuclear Factor 4 alpha (HNF4a) (AID 2282982; active = hit-call score of the fitted dose curve at least 0.9, where 1 is the maximum). Particulars: HepG2 HNF4a transactivation reporter, mRNA readout. The method in brief:
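Multiplexed reporter assay: transfected HepG2, 24 h exposure, total RNA → oligo(dT) RT → PCR → 6-FAM extension → HpaI digest → CE fluorescence. DMSO = negative control.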

The nature of assay [8]: ATG_NF_kB_CIS: Attagene CIS-FACTORIAL HepG2 Assay for human Nuclear Factor Kappa B (NF-kB) (AID 2282991). Particulars: HepG2 Attagene cis-factorial NF-kB reporter mRNA; actives raise or lower the signal. The method in brief:
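Fluorescence of labelled RT-PCR products separated by capillary electrophoresis gives reporter mRNA levels from transfected HepG2 cells exposed 24 h; values are fitted in both directions relative to DMSO.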

Assay [9] in a line: ATG_Oct_MLP_CIS: Attagene CIS-FACTORIAL HepG2 Assay for human Octamer-Binding Transcription Factor (Oct) (AID 2282993). Particulars: HepG2 Attagene cis-factorial Oct reporter, mRNA; actives raise or lower the signal. The procedure, abridged: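 Cells of the HepG2 line express promoter-controlled reporter sequences whose mRNA levels, after 24 h treatment, are measured by RT-PCR and capillary electrophoresis. Increases and decreases are scored relative to DMSO.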

A short description of assay [10]: ATG_PBREM_CIS: Attagene CIS-FACTORIAL HepG2 Assay for human Phenobarbital-responsive Enhancer Module (PBREM) (AID 2282955). Particulars: HepG2 PBREM cis-reporter, Attagene multiplexed transcription; actives raise or lower the signal. The procedure, abridged:
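Measures endogenous factor action on a phenobarbital-responsive enhancer module. HepG2 transiently carrying cis reporters, 24 h treatment, mRNA read-out by RT-PCR plus capillary electrophoresis.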

Assay [11] is described as follows: ATG_M_06_TRANS: Attagene TRANS-FACTORIAL HepG2 Assay for M06 Transcription Factor (Internal Marker) (AID 2282983; active = hit-call score of the fitted dose curve at least 0.9, where 1 is the maximum). Particulars: HepG2 Attagene TRANS M06 internal marker reporter. The procedure, abridged:
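Human liver HepG2 cells bearing transiently transfected chimeric NR-GAL4 reporter units were treated with chemicals for 24 h. Total RNA was reverse-transcribed, reporter sequences amplified and labelled, then quantified by capillary electrophoresis. Activity was fitted upward relative to DMSO.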

Assay [12] has as its target human Retinoid X Receptor beta (RXRb), RXRB (gene 6257) (UniProt P28702). The experiment in a line: ATG_RXRb_TRANS: Attagene TRANS-FACTORIAL HepG2 Assay for human Retinoid X Receptor beta (RXRb) (AID 2283013; active = hit-call score of the fitted dose curve at least 0.9, where 1 is the maximum). The method in brief:
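Read-out: reporter mRNA induction via RT-PCR plus capillary electrophoresis fluorescence, analysed as signal increase relative to DMSO. Cells were human HepG2, transiently transfected with GAL4-UAS reporter constructs and chimeric receptor-Gal4 fusions, dosed for 24 h.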

The nature of assay [13]: TOX21_p53_BLA_p2_viability: Viability Assessment in the Tox21 HCT-116 p53 Agonism Beta-lactamase Assay, Phase 2 (AID 2283591; active = hit-call score of the fitted dose curve at least 0.9, where 1 is the maximum;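 note: compound exposure lasted 16 h at 37 °C; actives lower the ATP signal meaning cytotoxicity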). The procedure, abridged:
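Cytotoxicity readout: CellTiter-Glo ATP luminescence, 30 min at room temperature, after the beta-lactamase read. Cells were HCT116 exposed 16 h at 37C to compounds pin-transferred at 217-fold dilution from DMSO stocks.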

A short description of assay [14]: TOX21_p53_BLA_p5_viability: Viability Assessment in the Tox21 HCT-116 p53 Agonism Beta-lactamase Assay, Phase 5 (AID 2283600; active = hit-call score of the fitted dose curve at least 0.9, where 1 is the maximum). The method in brief:
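Viability is taken from cellular ATP content, measured by luciferase luminescence in the same wells after the beta-lactamase ratio read. Cells are seeded at 4000 per well and exposed to DMSO-dissolved compounds, diluted 217-fold, for 16 h.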

In assay [15] the target is Cellular tumor antigen p53 (Homo sapiens) (UniProt P04637). Description: TOX21_p53_BLA_p4_ratio: Tox21 HCT-116 p53 Agonism Beta-lactamase Assay, Ratio, Phase 4 (AID 2283601; active = hit-call score of the fitted dose curve at least 0.9, where 1 is the maximum). The procedure, abridged:
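Signal is the blue/green (460nm/530nm) ratio of cleaved versus uncleaved CCF4-AM substrate, read after 2 h substrate loading. Cells were HCT116 carrying the p53-responsive beta-lactamase reporter, dosed 16 h at 37C, 5% CO2; CellTiter-Glo measured in parallel.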

A short description of assay [16]: ATG_NRF2_ARE_CIS: Attagene CIS-FACTORIAL HepG2 Assay for human Nuclear Factor Erythroid 2 Related Factor 2 (NFR2) response to Antioxidant Response Elements (ARE) (AID 2282992). Particulars: HepG2 Attagene ARE/NRF2 reporter, transcription factor activity; actives raise or lower the signal. The method in brief:
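Endogenous transcription factor activity in human liver HepG2 cells is tracked via a cis-element-driven reporter within a multiplexed set. mRNA induction is read by RT-PCR and capillary electrophoresis after 24 h, with DMSO as baseline.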

A short description of assay [17]: TOX21_p53_BLA_p3_viability: Viability Assessment in the Tox21 HCT-116 p53 Agonism Beta-lactamase Assay, Phase 3 (AID 2283593; active = hit-call score of the fitted dose curve at least 0.9, where 1 is the maximum;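 note: cells exposed to compound for 16 h before reading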). The method in brief: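 Cellular ATP was quantified by CellTiter-Glo luminescence, read after 30 min at room temperature. Beforehand, HCT116 cells (4000/well) received compound 5 h post-seeding, 217-fold diluted from DMSO, then incubated 16 h at 37C.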

The target in assay [18] is Cellular tumor antigen p53 (Homo sapiens) (UniProt P04637). Description: TOX21_p53_BLA_p3_ratio: Tox21 HCT-116 p53 Agonism Beta-lactamase Assay, Ratio, Phase 3 (AID 2283596; active = hit-call score of the fitted dose curve at least 0.9, where 1 is the maximum). The procedure, abridged:
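Cells were seeded at 4000/well, rested 5 h at 37C, then dosed with DMSO compound solutions (217-fold dilution) for 16 h. CCF4-AM substrate was loaded for 2 h at room temperature, and the 460/530 nm emission ratio was fitted for gain of signal versus DMSO.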

The target is the same in assay [19]. The experiment in a line: TOX21_p53_BLA_p5_ratio: Tox21 HCT-116 p53 Agonism Beta-lactamase Assay, Ratio, Phase 5 (AID 2283599; active = hit-call score of the fitted dose curve at least 0.9, where 1 is the maximum). The method in brief: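 Beta-lactamase reporter ratio (blue 460 nm over green 530 nm, 405 nm excitation) after 2 h CCF4-AM loading, in HCT-116 cells exposed 16 h at 37 C to compounds pinned at 217-fold dilution. Increases relative to DMSO baseline scored.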

Assay [20] has as its target human Peroxisome Proliferator-activated Receptor alpha (PPARa), PPARA (gene 5465) (UniProt Q07869). Description: ATG_PPARa_TRANS: Attagene TRANS-FACTORIAL HepG2 Assay for human Peroxisome Proliferator-activated Receptor alpha (PPARa) (AID 2283001; active = hit-call score of the fitted dose curve at least 0.9, where 1 is the maximum;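 for AC50: potency for gain of reporter signal over DMSO so agonist or activator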). The procedure, abridged:
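Transfected HepG2 cells treated with test chemical for 24 h. RNA isolated, reverse-transcribed with oligo(dT), PCR-amplified, FAM-labelled and HpaI-digested. Fragments sized by capillary electrophoresis; gain-of-signal fit relative to DMSO.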

Hepatocyte nuclear factor 4-alpha (Homo sapiens), sequence (P41235 whole entry, looked up): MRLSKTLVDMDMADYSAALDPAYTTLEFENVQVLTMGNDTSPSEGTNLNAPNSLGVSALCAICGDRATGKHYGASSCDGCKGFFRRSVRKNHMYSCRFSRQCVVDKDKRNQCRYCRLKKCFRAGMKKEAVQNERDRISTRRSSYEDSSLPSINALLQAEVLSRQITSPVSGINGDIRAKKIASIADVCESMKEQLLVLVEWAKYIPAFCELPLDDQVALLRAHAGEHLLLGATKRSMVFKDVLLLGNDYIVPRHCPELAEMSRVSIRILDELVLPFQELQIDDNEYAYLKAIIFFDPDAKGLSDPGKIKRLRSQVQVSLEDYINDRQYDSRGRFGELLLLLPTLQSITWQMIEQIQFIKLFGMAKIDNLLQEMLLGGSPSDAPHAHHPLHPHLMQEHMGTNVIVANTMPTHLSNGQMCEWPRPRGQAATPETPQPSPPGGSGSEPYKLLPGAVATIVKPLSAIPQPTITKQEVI
human Peroxisome Proliferator-activated Receptor alpha (PPARa), PPARA (gene 5465), sequence (Q07869 whole entry, looked up, the tested form may be a part): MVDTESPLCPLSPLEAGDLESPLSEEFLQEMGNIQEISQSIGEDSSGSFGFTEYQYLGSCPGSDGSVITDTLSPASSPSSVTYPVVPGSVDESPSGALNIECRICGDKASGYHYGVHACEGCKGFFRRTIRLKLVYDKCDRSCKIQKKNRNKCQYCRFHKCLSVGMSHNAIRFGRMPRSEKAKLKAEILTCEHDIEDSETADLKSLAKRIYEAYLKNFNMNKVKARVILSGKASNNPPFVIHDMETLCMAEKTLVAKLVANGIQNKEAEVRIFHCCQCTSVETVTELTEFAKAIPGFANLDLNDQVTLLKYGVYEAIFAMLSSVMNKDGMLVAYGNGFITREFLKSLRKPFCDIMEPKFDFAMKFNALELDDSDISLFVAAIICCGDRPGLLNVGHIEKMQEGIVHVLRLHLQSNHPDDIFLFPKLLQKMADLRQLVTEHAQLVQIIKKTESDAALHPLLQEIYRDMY
Cellular tumor antigen p53 (Homo sapiens), sequence (P04637 whole entry, looked up): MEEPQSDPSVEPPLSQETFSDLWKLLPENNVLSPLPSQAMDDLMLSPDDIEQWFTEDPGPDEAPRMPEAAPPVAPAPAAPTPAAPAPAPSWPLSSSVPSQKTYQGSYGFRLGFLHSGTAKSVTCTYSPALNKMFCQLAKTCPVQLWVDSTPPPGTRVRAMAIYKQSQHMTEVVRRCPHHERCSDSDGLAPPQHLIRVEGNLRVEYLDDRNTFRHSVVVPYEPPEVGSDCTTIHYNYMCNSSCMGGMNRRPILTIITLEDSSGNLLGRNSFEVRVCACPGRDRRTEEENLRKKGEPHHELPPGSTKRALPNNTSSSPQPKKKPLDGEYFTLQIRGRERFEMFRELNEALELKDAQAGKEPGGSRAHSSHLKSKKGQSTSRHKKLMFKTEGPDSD
Hepatocyte nuclear factor 6 (Homo sapiens), sequence (Q9UBC0 whole entry, looked up): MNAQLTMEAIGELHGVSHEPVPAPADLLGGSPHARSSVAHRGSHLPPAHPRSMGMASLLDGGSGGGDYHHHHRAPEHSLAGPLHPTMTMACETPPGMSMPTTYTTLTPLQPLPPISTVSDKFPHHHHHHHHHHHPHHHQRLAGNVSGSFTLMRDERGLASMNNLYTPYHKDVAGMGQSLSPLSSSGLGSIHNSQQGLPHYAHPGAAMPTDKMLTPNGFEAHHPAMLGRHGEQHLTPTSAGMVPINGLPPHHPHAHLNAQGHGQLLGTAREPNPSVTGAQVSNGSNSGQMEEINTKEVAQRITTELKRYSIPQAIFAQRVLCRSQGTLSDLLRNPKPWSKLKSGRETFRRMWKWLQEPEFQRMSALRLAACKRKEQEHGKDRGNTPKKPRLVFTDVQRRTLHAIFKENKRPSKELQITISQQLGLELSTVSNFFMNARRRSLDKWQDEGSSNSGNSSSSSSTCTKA
Signal transducer and activator of transcription 3 (Homo sapiens), sequence (P40763 whole entry, looked up): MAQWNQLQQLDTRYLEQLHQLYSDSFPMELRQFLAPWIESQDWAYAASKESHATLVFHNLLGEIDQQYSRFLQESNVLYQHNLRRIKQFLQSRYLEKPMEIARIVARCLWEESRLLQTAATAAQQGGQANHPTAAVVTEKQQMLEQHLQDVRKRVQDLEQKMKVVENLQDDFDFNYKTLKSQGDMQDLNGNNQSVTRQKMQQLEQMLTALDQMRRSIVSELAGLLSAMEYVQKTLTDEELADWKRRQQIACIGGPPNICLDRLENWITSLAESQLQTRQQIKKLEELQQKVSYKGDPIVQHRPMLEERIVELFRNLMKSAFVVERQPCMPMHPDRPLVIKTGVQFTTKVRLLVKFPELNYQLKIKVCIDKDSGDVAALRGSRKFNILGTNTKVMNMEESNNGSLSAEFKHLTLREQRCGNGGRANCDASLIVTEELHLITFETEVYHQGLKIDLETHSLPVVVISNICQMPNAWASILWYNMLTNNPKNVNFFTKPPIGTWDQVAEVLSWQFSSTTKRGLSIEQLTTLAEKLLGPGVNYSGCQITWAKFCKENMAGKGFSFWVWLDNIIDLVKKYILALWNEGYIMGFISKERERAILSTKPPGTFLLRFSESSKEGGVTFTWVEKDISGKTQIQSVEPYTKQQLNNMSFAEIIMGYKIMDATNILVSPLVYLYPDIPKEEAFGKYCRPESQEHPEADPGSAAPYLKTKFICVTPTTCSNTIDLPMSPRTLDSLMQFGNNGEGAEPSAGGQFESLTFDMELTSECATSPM
Heat shock factor protein 1 (Homo sapiens), sequence (Q00613 whole entry, looked up): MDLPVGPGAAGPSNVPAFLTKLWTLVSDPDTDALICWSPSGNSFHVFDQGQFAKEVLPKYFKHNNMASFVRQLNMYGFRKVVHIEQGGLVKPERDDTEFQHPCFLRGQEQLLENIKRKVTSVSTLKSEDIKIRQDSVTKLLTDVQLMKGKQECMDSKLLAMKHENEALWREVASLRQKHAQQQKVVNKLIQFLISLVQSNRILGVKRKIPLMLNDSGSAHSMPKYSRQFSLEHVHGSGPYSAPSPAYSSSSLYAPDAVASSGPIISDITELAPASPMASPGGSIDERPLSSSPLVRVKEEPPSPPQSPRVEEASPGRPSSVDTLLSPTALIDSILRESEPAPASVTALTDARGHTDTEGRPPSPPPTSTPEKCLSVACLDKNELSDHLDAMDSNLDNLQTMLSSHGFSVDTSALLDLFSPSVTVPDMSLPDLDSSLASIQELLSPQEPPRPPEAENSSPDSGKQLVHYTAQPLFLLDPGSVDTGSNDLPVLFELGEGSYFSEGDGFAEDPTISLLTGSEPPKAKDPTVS
human Retinoid X Receptor beta (RXRb), RXRB (gene 6257), sequence (P28702 whole entry, looked up, the tested form may be a part): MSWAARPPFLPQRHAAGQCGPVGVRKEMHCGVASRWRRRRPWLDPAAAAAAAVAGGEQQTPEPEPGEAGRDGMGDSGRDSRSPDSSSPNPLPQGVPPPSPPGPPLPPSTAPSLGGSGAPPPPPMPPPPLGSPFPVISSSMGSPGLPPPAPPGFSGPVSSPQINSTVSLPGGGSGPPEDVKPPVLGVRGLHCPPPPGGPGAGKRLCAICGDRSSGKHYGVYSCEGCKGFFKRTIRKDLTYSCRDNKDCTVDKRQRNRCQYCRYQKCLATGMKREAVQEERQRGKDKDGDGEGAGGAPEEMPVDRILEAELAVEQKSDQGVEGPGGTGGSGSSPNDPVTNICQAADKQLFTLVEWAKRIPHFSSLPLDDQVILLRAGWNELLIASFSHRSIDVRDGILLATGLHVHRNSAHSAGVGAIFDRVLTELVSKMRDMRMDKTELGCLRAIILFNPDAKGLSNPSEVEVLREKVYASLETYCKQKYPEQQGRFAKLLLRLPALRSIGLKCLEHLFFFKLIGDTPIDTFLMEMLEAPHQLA

For the molecule `CCCCCCCC#N`, the molecule was classed as inactive in assay [1], in [2], in assay [3], in assay [4], in [5] and in [6]. Besides, the result in assay [7], in assay [8] and in [9] was inactive.

`NC(=O)c1ccc(N)cc1`: the result in [2], in assay [4], in assay [10], in assay [6], in assay [7] and in assay [11] was inactive. Further, the result in assay [8], in [9], in [12], in assay [13], in [14] and in [15] was inactive.

`O=C1NC(=O)C2CC=CCC12` (stereo not given): the call in [1], in assay [2], in assay [3], in assay [10], in assay [5] and in [6] was inactive. Further, the outcome in assay [7], in [11], in assay [16], in [9], in assay [13] and in assay [17] was inactive. The outcome in assay [18], in assay [19], in assay [14] and in [15] was inactive.

Take `c1ccc(CNc2ncnc3nc[nH]c23)cc1`: the call in [2], in assay [3], in assay [4], in assay [10], in [5] and in assay [6] was inactive. For the same molecule, the outcome in assay [7], in assay [11], in assay [8], in assay [20], in assay [13] and in [17] was inactive. In assay [14], the result was inactive.

Take `O=C(O)c1nc(Cl)c(Cl)c(Cl)c1Cl`: the molecule was called inactive in assay [2], in assay [10], in [5], in assay [6], in [7] and in assay [11]. In addition, the molecule was called inactive in assay [9] and in assay [20]. Also, in assay [16], the AC50 is 15.3 µM (active).

Consider `CCCCCCCCCCCCCCCCCC[N+](C)(C)C`, for which the call in assay [2] and in assay [11] was inactive. Moreover, the AC50 in assay [4] was 43.9 µM (active); in [10] it was 45.4 µM (active); in assay [5], 6.46 µM (active); in [6] it was 44 µM (active); in assay [7] it was 37.3 µM (active); in [8], 3.31 µM (active). Also, the AC50 is 6.14 µM (active) in [9]; 40.9 µM (active) in assay [20]; 46.2 µM (active) in [13]; 46.2 µM (active) in assay [17]; 72.7 µM (active) in assay [18]; 75 µM (active) in assay [19]. Besides, the AC50 in assay [14] is 62.8 µM (active); in assay [15], 75.3 µM (active).
